This note sets out measurements from PubChem BioAssay (EPA / NIEHS).

Broadly, the AC50 is the midpoint of the concentration-response curve, whichever way the signal moves.

Molecules are shown by their SMILES. Inconclusive results are not listed. Calls of active or inactive are those of the source. How the source made its calls, unless noted: active means hit-call score of the fitted dose curve at least 0.9, where 1 is the maximum; inactive means score below 0.9.

Test [1] addresses Myc proto-oncogene protein (Homo sapiens) (UniProt P01106). Nature of the test: ATG_Myc_CIS: Attagene CIS-FACTORIAL HepG2 Assay for human Myelocytomatosis (Myc) Proto-Oncogene Transcription Factor (AID 2282990). Particulars: HepG2, Attagene cis-reporter transcription factor activity; actives raise or lower the signal. The method in brief: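 After 24 h chemical treatment of HepG2 cells carrying multiplexed cis-regulated reporter constructs, reporter transcripts quantified by RT-PCR and capillary electrophoresis of fluorescent fragments. Gain or loss fitted against DMSO baseline.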

A short description of test [2]: ATG_NF_kB_CIS: Attagene CIS-FACTORIAL HepG2 Assay for human Nuclear Factor Kappa B (NF-kB) (AID 2282991). Particulars: HepG2 Attagene cis-factorial NF-kB reporter mRNA; actives raise or lower the signal. A digest of the protocol: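 DMSO served as negative control and baseline for bidirectional curve fitting. Transiently transfected HepG2 cells were dosed for 24 h, then reporter transcripts were measured by RT-PCR with capillary electrophoresis detection.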

The nature of test [3]: ATG_NRF2_ARE_CIS: Attagene CIS-FACTORIAL HepG2 Assay for human Nuclear Factor Erythroid 2 Related Factor 2 (NFR2) response to Antioxidant Response Elements (ARE) (AID 2282992). Particulars: HepG2 Attagene ARE/NRF2 reporter, transcription factor activity; actives raise or lower the signal. A digest of the protocol:
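Fluorescence intensity of reporter-specific cDNA fragments, separated by capillary electrophoresis, reflects mRNA induction in transfected HepG2 cells at 24 h. Activity is fitted bidirectionally, DMSO serving as baseline.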

Test [4] can be described thus: ATG_Oct_MLP_CIS: Attagene CIS-FACTORIAL HepG2 Assay for human Octamer-Binding Transcription Factor (Oct) (AID 2282993). The settings on record: HepG2 Attagene cis-factorial Oct reporter, mRNA; actives raise or lower the signal. A digest of the protocol:
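Cells of the HepG2 line express promoter-controlled reporter sequences whose mRNA levels, after 24 h treatment, are measured by RT-PCR and capillary electrophoresis. Increases and decreases are scored relative to DMSO.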

Test [5] deals with Cellular tumor antigen p53 (Homo sapiens) (UniProt P04637). The test is described as follows: ATG_p53_CIS: Attagene CIS-FACTORIAL HepG2 Assay for human p53 Transcription Factor (AID 2282994). Particulars: HepG2 p53 cis-element reporter, Attagene mRNA; actives raise or lower the signal. The method in brief: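 Transiently transfected HepG2 (multiple cis reporter transcription units); exposure 24 h; reporter RNA via RT-PCR, 6-FAM extension, 2 h HpaI digest at 37 C, CE detection; DMSO baseline.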
Sequence of Cellular tumor antigen p53 (Homo sapiens) (P04637 whole entry, looked up): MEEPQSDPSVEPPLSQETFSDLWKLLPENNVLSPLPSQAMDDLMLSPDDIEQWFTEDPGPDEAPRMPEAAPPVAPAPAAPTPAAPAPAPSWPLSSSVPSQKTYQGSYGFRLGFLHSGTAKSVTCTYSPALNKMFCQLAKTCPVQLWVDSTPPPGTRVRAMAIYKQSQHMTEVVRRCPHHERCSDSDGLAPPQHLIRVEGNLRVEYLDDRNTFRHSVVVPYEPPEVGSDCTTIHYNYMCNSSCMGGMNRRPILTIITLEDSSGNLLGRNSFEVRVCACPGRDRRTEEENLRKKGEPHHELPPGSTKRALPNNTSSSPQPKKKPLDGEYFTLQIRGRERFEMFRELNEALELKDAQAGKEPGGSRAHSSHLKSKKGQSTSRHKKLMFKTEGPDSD

Test [6] addresses human Peroxisome Proliferator-activated Receptor delta (PPARd), PPARD (gene 5467) (UniProt Q03181). Nature of the test: ATG_PPARd_TRANS: Attagene TRANS-FACTORIAL HepG2 Assay for human Peroxisome Proliferator-activated Receptor delta (PPARd) (AID 2283002; active means hit-call score of the fitted dose curve at least 0.9, where 1 is the maximum). A digest of the protocol:
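Read-out is induced reporter mRNA, quantified by RT-PCR with fluorescent labelling and capillary electrophoresis after 24 h dosing. Cells are HepG2 transiently carrying multiple GAL4-UAS reporter units driven by exogenous NR-GAL4 chimeras; DMSO serves as baseline.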

For test [7], the target named is Nuclear receptor subfamily 1 group I member 2 (Homo sapiens) (UniProt O75469). The test is described as follows: ATG_PXR_TRANS: Attagene TRANS-FACTORIAL HepG2 Assay for human Pregnane X Receptor (PXR) (AID 2283008; active means hit-call score of the fitted dose curve at least 0.9, where 1 is the maximum). A digest of the protocol: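 Transient HepG2 transfectants carrying multiplexed reporter transcription units; PXR activity read through a Gal4 chimera. 24 h exposure. RT-PCR/CE fluorescence; upward curve fit referenced to DMSO.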
Sequence of Nuclear receptor subfamily 1 group I member 2 (Homo sapiens) (O75469 whole entry, looked up, the tested form may be a part): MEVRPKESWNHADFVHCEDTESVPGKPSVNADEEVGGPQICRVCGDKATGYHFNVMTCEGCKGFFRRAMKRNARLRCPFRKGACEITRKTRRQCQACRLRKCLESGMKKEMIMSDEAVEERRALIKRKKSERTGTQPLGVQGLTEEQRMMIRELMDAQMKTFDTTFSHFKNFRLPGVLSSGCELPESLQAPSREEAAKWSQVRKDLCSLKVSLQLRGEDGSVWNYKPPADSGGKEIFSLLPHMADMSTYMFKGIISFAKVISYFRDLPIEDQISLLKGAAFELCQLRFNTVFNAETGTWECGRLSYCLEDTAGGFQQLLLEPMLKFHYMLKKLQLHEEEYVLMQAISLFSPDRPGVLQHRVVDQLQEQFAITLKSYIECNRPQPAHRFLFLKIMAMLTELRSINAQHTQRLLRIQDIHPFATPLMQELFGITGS

Test [8] deals with human Retinoic Acid Receptor gamma (RARg), RARG (gene 5916) (UniProt P13631). The test is described as follows: ATG_RARg_TRANS: Attagene TRANS-FACTORIAL HepG2 Assay for human Retinoic Acid Receptor gamma (RARg) (AID 2283009; active means hit-call score of the fitted dose curve at least 0.9, where 1 is the maximum). A digest of the protocol:
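Readout: reporter transcript levels via RT-PCR, 6-FAM primer-extension labelling, HpaI digestion and capillary electrophoresis. Cells: HepG2 carrying transfected RARg-GAL4 chimera plus UAS reporter set. Dosing 24 h; DMSO negative control.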

The target of test [9] is Retinoic acid receptor RXR-alpha (Homo sapiens) (UniProt P19793). Nature of the test: ATG_RXRa_TRANS: Attagene TRANS-FACTORIAL HepG2 Assay for human Retinoid X Receptor alpha (RXRa) (AID 2283012; active means hit-call score of the fitted dose curve at least 0.9, where 1 is the maximum). A digest of the protocol: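 Read-out: fluorescent reporter-transcript fragments quantified by capillary electrophoresis after RT-PCR. Transiently transfected HepG2 cells carrying GAL4-UAS reporters and NR-GAL4 chimeras were exposed to chemical for 24 h; activity scored as increase over DMSO.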
Sequence of Retinoic acid receptor RXR-alpha (Homo sapiens) (P19793 whole entry, looked up, the tested form may be a part): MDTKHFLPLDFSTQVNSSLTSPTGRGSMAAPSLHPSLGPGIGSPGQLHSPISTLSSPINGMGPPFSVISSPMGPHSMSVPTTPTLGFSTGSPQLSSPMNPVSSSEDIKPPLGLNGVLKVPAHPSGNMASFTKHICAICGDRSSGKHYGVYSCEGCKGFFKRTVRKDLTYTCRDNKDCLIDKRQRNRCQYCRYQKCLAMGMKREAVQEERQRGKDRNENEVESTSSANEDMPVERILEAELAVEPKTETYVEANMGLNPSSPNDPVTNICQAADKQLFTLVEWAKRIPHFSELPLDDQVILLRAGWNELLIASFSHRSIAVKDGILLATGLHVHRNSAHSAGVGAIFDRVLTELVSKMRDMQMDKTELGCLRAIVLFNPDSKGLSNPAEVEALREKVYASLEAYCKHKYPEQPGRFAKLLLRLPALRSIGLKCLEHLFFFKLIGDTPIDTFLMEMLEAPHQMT

In test [10] the target is human RAR-related Orphan Receptor beta (RORb), RORB (gene 6096) (UniProt Q92753). The test is described as follows: ATG_RORb_TRANS: Attagene TRANS-FACTORIAL HepG2 Assay for human RAR-related Orphan Receptor beta (RORb) (AID 2283010; active means hit-call score of the fitted dose curve at least 0.9, where 1 is the maximum). The method in brief:
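HepG2, transient MRTU transfection (GAL4-UAS reporters, exogenous NR-Gal4 chimeras); 24 h compound exposure; total RNA → RT-PCR → 6-FAM primer extension → HpaI digest → CE fluorescence. Positive direction vs DMSO baseline.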

Test [11] deals with Peroxisome proliferator-activated receptor gamma (Homo sapiens) (UniProt P37231). The test is described as follows: ATG_PPARg_TRANS: Attagene TRANS-FACTORIAL HepG2 Assay for human Peroxisome Proliferator-activated Receptor-gamma (PPARg) (AID 2283007; active means hit-call score of the fitted dose curve at least 0.9, where 1 is the maximum). The method in brief:
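Chimeric NR-Gal4 transactivation is measured in transiently transfected HepG2 cells by reporter mRNA induction at 24 h. Detection uses RT-PCR with fluorescent labelling and capillary electrophoresis; DMSO defines baseline.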

Test [12] deals with Retinoic acid receptor alpha (Homo sapiens) (UniProt P10276). The test is described as follows: ATG_RARa_TRANS: Attagene TRANS-FACTORIAL HepG2 Assay for human Retinoic Acid Receptor alpha (RARa) (AID 2283005; active means hit-call score of the fitted dose curve at least 0.9, where 1 is the maximum). The method in brief: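 Reporter transcripts, measured by RT-PCR with fluorescent labeling and capillary electrophoresis after 24 h dosing, reflect activity of an exogenous human RARa–GAL4 fusion in transiently transfected HepG2. Fitted for increase relative to DMSO.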
Sequence of Retinoic acid receptor alpha (Homo sapiens) (P10276 whole entry, looked up, the tested form may be a part): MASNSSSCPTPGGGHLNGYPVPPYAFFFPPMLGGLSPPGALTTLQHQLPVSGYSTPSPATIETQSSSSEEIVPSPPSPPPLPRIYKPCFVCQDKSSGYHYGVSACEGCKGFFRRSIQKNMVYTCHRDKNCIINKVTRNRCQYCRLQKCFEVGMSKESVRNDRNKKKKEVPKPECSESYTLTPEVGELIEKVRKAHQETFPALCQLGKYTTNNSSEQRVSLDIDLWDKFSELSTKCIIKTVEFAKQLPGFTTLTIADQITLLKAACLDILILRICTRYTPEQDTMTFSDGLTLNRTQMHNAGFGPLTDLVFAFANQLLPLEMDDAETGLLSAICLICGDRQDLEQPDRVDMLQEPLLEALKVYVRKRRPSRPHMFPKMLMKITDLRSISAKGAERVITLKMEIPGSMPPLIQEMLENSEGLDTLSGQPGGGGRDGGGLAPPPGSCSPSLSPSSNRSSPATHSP

Test [13] has as its target human RAR-related Orphan Receptor gamma (RORg), RORC (gene 6097) (UniProt P51449). The test is described as follows: ATG_RORg_TRANS: Attagene TRANS-FACTORIAL HepG2 Assay for human RAR-related Orphan Receptor gamma (RORg) (AID 2283011; active means hit-call score of the fitted dose curve at least 0.9, where 1 is the maximum). The method in brief: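 Activity is scored as increase in GAL4-UAS reporter mRNA over DMSO, detected by fluorescent RT-PCR and capillary electrophoresis in HepG2 cells transiently expressing a RORg-Gal4 chimera, 24 h after dosing.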

Sequence of Peroxisome proliferator-activated receptor gamma (Homo sapiens) (P37231 whole entry, looked up, the tested form may be a part): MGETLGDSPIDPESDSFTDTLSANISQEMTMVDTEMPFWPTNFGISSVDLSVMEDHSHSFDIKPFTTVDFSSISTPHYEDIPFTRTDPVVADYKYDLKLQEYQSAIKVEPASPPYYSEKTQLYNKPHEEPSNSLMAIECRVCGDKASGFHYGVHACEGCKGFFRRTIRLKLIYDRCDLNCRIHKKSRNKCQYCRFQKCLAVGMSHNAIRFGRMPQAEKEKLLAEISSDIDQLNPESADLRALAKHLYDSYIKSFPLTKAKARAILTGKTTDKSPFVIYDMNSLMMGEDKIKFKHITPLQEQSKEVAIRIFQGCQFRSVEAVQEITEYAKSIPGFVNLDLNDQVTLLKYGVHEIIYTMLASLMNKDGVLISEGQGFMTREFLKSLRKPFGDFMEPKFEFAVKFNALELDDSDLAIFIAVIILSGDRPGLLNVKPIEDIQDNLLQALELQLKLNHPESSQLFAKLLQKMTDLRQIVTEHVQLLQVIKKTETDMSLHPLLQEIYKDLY
Sequence of human Peroxisome Proliferator-activated Receptor delta (PPARd), PPARD (gene 5467) (Q03181 whole entry, looked up, the tested form may be a part): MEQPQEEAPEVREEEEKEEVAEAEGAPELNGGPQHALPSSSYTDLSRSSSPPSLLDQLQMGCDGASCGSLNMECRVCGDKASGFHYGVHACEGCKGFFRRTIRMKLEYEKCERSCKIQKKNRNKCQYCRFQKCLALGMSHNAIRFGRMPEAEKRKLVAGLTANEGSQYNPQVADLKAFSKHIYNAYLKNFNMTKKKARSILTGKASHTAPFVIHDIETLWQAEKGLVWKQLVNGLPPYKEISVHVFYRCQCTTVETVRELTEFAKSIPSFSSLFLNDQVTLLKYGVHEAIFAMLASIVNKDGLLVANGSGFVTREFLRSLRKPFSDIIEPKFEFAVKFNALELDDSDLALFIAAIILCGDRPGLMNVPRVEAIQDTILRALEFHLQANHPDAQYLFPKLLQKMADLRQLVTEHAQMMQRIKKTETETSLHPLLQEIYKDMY
Sequence of human RAR-related Orphan Receptor beta (RORb), RORB (gene 6096) (Q92753 whole entry, looked up, the tested form may be a part): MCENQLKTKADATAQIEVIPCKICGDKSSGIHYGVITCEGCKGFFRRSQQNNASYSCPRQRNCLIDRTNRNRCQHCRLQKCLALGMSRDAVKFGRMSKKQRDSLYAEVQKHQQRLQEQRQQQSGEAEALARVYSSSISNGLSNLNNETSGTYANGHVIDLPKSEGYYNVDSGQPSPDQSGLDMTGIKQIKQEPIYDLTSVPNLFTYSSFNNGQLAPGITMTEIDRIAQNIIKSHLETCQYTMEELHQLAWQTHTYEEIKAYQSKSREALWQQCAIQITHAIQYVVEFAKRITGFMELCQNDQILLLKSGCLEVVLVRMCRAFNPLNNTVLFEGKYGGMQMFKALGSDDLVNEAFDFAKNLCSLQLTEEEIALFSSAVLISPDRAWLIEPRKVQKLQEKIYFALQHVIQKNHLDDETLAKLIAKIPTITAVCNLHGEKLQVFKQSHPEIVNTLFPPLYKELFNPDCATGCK
Sequence of human Retinoic Acid Receptor gamma (RARg), RARG (gene 5916) (P13631 whole entry, looked up, the tested form may be a part): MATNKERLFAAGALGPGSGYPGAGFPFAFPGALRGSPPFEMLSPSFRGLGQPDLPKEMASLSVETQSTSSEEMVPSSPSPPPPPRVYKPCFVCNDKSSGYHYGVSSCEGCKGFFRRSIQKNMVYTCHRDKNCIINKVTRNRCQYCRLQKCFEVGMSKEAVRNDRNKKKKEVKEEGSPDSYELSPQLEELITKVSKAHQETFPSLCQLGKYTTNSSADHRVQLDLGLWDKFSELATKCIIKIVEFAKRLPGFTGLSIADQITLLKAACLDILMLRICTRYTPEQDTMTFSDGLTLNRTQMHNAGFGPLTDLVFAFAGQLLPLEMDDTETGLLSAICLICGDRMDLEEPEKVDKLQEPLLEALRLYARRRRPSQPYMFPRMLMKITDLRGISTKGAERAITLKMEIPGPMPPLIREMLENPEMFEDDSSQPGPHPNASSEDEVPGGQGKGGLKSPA
Sequence of Myc proto-oncogene protein (Homo sapiens) (P01106 whole entry, looked up, the tested form may be a part): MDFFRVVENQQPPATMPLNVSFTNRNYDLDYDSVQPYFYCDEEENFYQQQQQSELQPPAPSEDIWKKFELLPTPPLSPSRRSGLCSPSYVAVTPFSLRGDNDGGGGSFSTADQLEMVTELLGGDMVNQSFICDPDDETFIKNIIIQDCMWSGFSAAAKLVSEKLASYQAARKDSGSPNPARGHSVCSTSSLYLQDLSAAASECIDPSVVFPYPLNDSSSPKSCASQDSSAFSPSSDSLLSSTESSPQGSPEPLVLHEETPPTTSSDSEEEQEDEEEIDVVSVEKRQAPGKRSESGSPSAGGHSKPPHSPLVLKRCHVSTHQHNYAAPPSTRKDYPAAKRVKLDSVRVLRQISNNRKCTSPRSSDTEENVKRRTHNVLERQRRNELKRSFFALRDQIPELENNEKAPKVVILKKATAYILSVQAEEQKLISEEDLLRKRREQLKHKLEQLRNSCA
Sequence of human RAR-related Orphan Receptor gamma (RORg), RORC (gene 6097) (P51449 whole entry, looked up, the tested form may be a part): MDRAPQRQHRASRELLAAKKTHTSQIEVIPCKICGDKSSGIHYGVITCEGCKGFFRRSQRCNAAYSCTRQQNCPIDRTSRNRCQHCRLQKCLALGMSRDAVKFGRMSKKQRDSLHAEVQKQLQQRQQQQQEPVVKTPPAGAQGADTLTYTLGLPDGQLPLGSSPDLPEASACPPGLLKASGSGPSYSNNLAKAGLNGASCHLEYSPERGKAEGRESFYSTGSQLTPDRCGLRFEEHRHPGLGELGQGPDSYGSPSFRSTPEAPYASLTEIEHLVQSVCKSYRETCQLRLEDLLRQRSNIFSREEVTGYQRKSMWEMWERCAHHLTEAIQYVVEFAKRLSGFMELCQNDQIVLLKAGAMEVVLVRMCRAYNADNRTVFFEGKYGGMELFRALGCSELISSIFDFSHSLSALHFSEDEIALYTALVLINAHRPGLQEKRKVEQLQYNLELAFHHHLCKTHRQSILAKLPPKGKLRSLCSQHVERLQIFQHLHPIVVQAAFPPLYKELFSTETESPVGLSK

In the case of `CC(Br)C(=O)O` (stereo not drawn), the molecule was classed as inactive in test [1], in [2], in test [3], in test [4], in test [5] and in test [6]. In addition, the outcome in [7], in test [8] and in test [9] was inactive.
With `N#Cc1ccccn1`, the molecule was called inactive in test [1], in test [2], in test [3], in [4], in test [5] and in test [10].
For `CCC[CH2][Sn]([Cl])([Cl])[Cl]`, the outcome in test [1], in test [2], in test [4], in [5], in test [7] and in [10] was inactive. Further, the AC50 in [3] is 5.38 µM (active).
Turning to `CC(C#N)CCC#N` (stereo not drawn), the call in [1], in test [2], in [3], in test [4], in [5] and in [6] was inactive. Besides, the molecule was called inactive in test [11], in [7] and in test [8].
Regarding `OCC(O)CCl` (stereo not drawn), the molecule was called inactive in [1], in test [2], in [3], in test [4], in test [5] and in [6]. Moreover, the call in [11], in test [7], in test [10] and in test [9] was inactive.
For the molecule `CC(C)OC(=O)Nc1ccccc1`, the result in test [1], in test [2], in [3], in test [4], in [5] and in test [12] was inactive. For the same molecule, the call in test [7] and in [8] was inactive.
For the molecule `CNC`, the outcome in test [1], in test [2], in test [3], in test [4], in [5] and in test [6] was inactive. Further, in test [10], the call was inactive.
Take `CCC(C)c1cccc(C(C)CC)c1O` (stereo not drawn): the molecule was called inactive in test [1], in test [2], in test [4], in test [5], in test [6] and in [12]. For the same molecule, the molecule was classed as inactive in [11], in test [8], in test [13] and in test [9]. Also, the AC50 in test [3] was 18 µM (active); in test [7] it was 4.53 µM (active).
